A number with no mark means an inactive call. Unless noted, no rule for the calls is given here.

The nature of one assay: cell viability in Huh7 cells, primary screen, cytotoxicity control for HCV replication inhibitor project, CellTiter-Glo luminescence, basal, 48 h (AID 1143).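 Also: Huh7 hepatoma cells carrying a hepatitis C replication reporter with no stimulus; test concentration not given here.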 To be noted: Huh7 HCV replicon, higher = more signal, called active from +8 up or from −8 down. (In ATP-based viability assays light output follows the ATP content of the culture.)
`CCN1C(=O)[C@H]2[C@H]3[C@H](O)[C@H](O)CC(=NOCC=C(C)CCC=C(C)C)[C@@H]3CC[C@H]2C1=O`: the z-score is -2.44.
Regarding `O=C1[C@H]2[C@H]3[C@H](O)[C@H](O)CC(=NOC[C@@H](O)COCc4ccco4)[C@@H]3CC[C@H]2C(=O)N1Cc1ccccc1`, the z-score was -1.65.
Same read-out and setting: the value for `O=C1[C@H]2CCn3c(=O)n(-c4ccccc4)c(=O)n3[C@H]2[C@H](O)[C@@H]2O[C@H]12` was 0.332; that for `CON=C[C@@H](OC)[C@H](C)C=CCC(=O)OC` was -0.569; that for `CC(C)=CCCC(C)=CCON=C1C[C@@H](O)[C@@H](O)[C@@H]2[C@@H]3C(=O)N(Cc4ccc5c(c4)OCO5)C(=O)[C@@H]3CC[C@@H]12` was -0.292.
With `CC(=O)OC[C@H]1O[C@H](CC=NO[C@@H](C)c2cc(-c3c(C)cc(C)cc3C)no2)C=C[C@@H]1OC(C)=O`, the z-score was 0.125.
In the case of `COc1ccc(-c2cnnc(CCCn3ccnc3-c3ccccc3)n2)cc1`, the z-score was -4.68.
The same measure, in the same setting: the value for `O=C1C2=CC[C@H]3C(=O)N(c4ccc(F)cc4F)C(=O)[C@H]3[C@H]2[C@H](O)[C@@H]2O[C@H]12` was 0.612; that for `COC(=O)CC=C[C@@H](C)[C@@H](C=NOC[C@@H](O)COCc1ccco1)OC` was 0.545; that for `COC(=O)[C@H](C)NC(=O)CCC1CC(OC(=O)NCc2cccc3ccccc23)CC2(CCCC(COC(=O)NCCCN3CCCC3=O)O2)O1` (some centres not stated) was -0.0671.
In the case of `CCOC(=O)[C@H](CC(C)C)NC(=O)CCC1CC(OC(=O)NCc2ccc3c(c2)OCO3)CC2(CCCC(COC(=O)NCCc3ccccc3OC)O2)O1` (some centres not stated), the z-score was -0.556.
For `CO[C@@H](C(C)C)[C@@H](C)C1OC(=O)CC1O` (some centres not stated), the z-score was 0.265.
The same measure, in the same setting: then `Cc1ccc(C(C)C)n1C(=O)OC(C)(C)C`, with -0.841.
Regarding `CCOC(=O)[C@H](Cc1ccccc1)NC(=O)CCC1CC(OC(=O)NCc2ccc3c(c2)OCO3)CC2(CCCC(COC(=O)NCCOc3ccccc3)O2)O1` (some centres not stated), the z-score is -0.464.
Consider `CSCC[C@@H]1NC(=O)CC=C[C@@H](C)COC(=O)[C@H](C)COC1=O`, for which the z-score was -1.67.
Still for that read-out and setting: the value for `CO[C@H]1COC(=O)CCC[C@H](C)[C@@H](OC)COC(=O)CC=C[C@@H]1C` was -0.0992; that for `CC(C)[C@@H](OCc1ccccc1)[C@H](C)C=NO[C@@H](C)c1cn([C@H](CO)Cc2ccccc2)nn1` was -0.927.
As to `CCN1C(=O)[C@H]2[C@@H]3C(=CC[C@H]2C1=O)C(=O)[C@H]1O[C@H]1[C@H]3O`, the z-score is -5.2.
For `CC(C)=CCCC(C)=CCON=C1C[C@@H](O)[C@@H](O)[C@@H]2[C@@H]3C(=O)N(C4CCCCC4)C(=O)[C@@H]3CC[C@H]12`, the z-score is -2.76.
Turning to `C=CC[C@@H]1C=C[C@H](ON=C[C@@H](NS(=O)(=O)c2ccc(C)cc2)[C@H](C)C=CCC(=O)OC)[C@@H](CO)O1`, the z-score was 0.182.
Regarding `COC(=O)[C@H](C)NC(=O)CCC1CC(OC(=O)NCCc2ccc(F)cc2)CC2(CCCC(COC(=O)NCCOc3ccccc3)O2)O1` (some centres not stated), the z-score was -0.471.
`CO[C@@H]1COC(=O)[C@H](COCc2ccccc2)NC(=O)CC=C[C@@H](C)[C@H](OC)COC(=O)[C@@H](C)NC(=O)CC=C[C@H]1C`: the z-score is -0.0313.
As for `CC(CCC(=O)OC[C@H]1O[C@H](C#Cc2ccccc2)C=C[C@@H]1Oc1ccc(C)cc1)=NOC[C@@H](C)[C@H](OCc1ccccc1)C(C)C`, the z-score is -0.276.
Consider `COC(=O)[C@H](C)NC(=O)CC=C[C@@H](C)[C@@H]1C=C[C@H](O)[C@@H](CO)O1`, for which the z-score was 0.301.
Regarding `C=CC[C@@H]1C=C[C@H](ON=C(C)CCN2CCCc3nc(C)c(C)cc32)[C@@H](CO)O1`, the z-score was -0.686.
As to `O=C1C=C[C@@H](O)[C@@H]2[C@@H]3C(=O)N(Cc4ccccc4)C(=O)[C@@H]3CC[C@@H]12`, the z-score is -0.122.

Another assay is described as follows: P. aeruginosa biofilm formation inhibitors, primary screen, PAO1 strain, BacTiter-Glo luminescence, LB-PBS (AID 1144). To be noted: 12 h, higher = more signal.
Consider `CON=C(C)CCC(=O)OC[C@H]1O[C@H](C#Cc2ccccc2)C=C[C@@H]1Oc1ccc(C)cc1`, for which the z-score was -0.0775.
For `CC(C)(C)N1C(=O)[C@H]2[C@H]3[C@H](O)[C@H](O)CC(=NOC[C@@H](O)COCc4ccco4)[C@@H]3CC[C@H]2C1=O`, the z-score is -0.579.
On the same count and under the same terms, the value for `CO[C@@H]1[C@H](O)CO[C@H]1C=Cc1ccccc1` was 0.165.
In the case of `CCN1C(=O)[C@H]2[C@H]3[C@H](O)[C@H](O)CC(=NOCC[C@@H]4C=C[C@H](OC(C)=O)[C@@H](COC(C)=O)O4)[C@@H]3CC[C@H]2C1=O`, the z-score was 0.857.
For the compound `CO[C@@H](C1CCCCC1)[C@@H](C)[C@H](OCc1cccc(Br)c1)[C@@H](C)CO`, the z-score is 0.115.
Turning to `CCOC(=O)CCN1C(=O)[C@H]2[C@H]3[C@H](O)[C@H](O)CC(=NOCC(C)C)[C@@H]3CC[C@H]2C1=O`, the z-score is -0.123.
In the case of `CCOC(=O)CCN1C(=O)[C@H]2[C@H]3[C@H](O)[C@H](O)CC(=NO[C@@H]4O[C@H](CO)[C@@H](O)[C@H](O)[C@H]4O)[C@@H]3CC[C@H]2C1=O`, the z-score is 1.24.
As for `CO[C@H]1COC(=O)CC=C[C@@H](C)COC(=O)[C@H]2CCCN2C(=O)CC=C[C@H]1C`, the z-score was 0.106.
In the case of `CCOC(=O)[C@H](Cc1ccccc1)NC(=O)CCC1CC(OC(=O)NCc2cccc3ccccc23)CC2(CCCC(COC(=O)NCCc3ccccc3OC)O2)O1` (some centres not stated), the z-score is 0.0213.
Take `Cc1ccc(S(=O)(=O)N[C@@H]2COC(=O)CC=C[C@@H](C)[C@H](NS(=O)(=O)c3ccc(C)cc3)COC(=O)[C@H](C)NC(=O)CC=C[C@H]2C)cc1`: the z-score is -0.88.
On the same count and under the same terms, then `CCN1C(=O)[C@H]2[C@H]3[C@H](O)[C@H](O)CC(=NOCC=C(C)CCC=C(C)C)[C@@H]3CC[C@H]2C1=O`, with 0.17; and `O=C1[C@H]2[C@H]3[C@H](O)[C@H](O)CC(=NOC[C@@H](O)COCc4ccco4)[C@@H]3CC[C@H]2C(=O)N1Cc1ccccc1`, with 0.969; and `O=C1[C@H]2CCn3c(=O)n(-c4ccccc4)c(=O)n3[C@H]2[C@H](O)[C@@H]2O[C@H]12`, with 0.102.
For `CON=C[C@@H](OC)[C@H](C)C=CCC(=O)OC`, the z-score was 0.157.
Take `CC(C)=CCCC(C)=CCON=C1C[C@@H](O)[C@@H](O)[C@@H]2[C@@H]3C(=O)N(Cc4ccc5c(c4)OCO5)C(=O)[C@@H]3CC[C@@H]12`: the z-score was 0.73.
The same measure, in the same setting: the value for `CC(=O)OC[C@H]1O[C@H](CC=NO[C@@H](C)c2cc(-c3c(C)cc(C)cc3C)no2)C=C[C@@H]1OC(C)=O` was -0.176.
In the case of `COc1ccc(-c2cnnc(CCCn3ccnc3-c3ccccc3)n2)cc1`, the z-score is -0.459.
Regarding `O=C1C2=CC[C@H]3C(=O)N(c4ccc(F)cc4F)C(=O)[C@H]3[C@H]2[C@H](O)[C@@H]2O[C@H]12`, the z-score is -0.845.
Turning to `COC(=O)CC=C[C@@H](C)[C@@H](C=NOC[C@@H](O)COCc1ccco1)OC`, the z-score was 1.47.
Take `COC(=O)[C@H](C)NC(=O)CCC1CC(OC(=O)NCc2cccc3ccccc23)CC2(CCCC(COC(=O)NCCCN3CCCC3=O)O2)O1` (some centres not stated): the z-score was -1.07.
With `CCOC(=O)[C@H](CC(C)C)NC(=O)CCC1CC(OC(=O)NCc2ccc3c(c2)OCO3)CC2(CCCC(COC(=O)NCCc3ccccc3OC)O2)O1` (some centres not stated), the z-score is 0.162.
The same measure, in the same setting: the value for `CO[C@@H](C(C)C)[C@@H](C)C1OC(=O)CC1O` (some centres not stated) was 0.446; that for `Cc1ccc(C(C)C)n1C(=O)OC(C)(C)C` was -1.5; that for `CCOC(=O)[C@H](Cc1ccccc1)NC(=O)CCC1CC(OC(=O)NCc2ccc3c(c2)OCO3)CC2(CCCC(COC(=O)NCCOc3ccccc3)O2)O1` (some centres not stated) was -1.09.
Take `CSCC[C@@H]1NC(=O)CC=C[C@@H](C)COC(=O)[C@H](C)COC1=O`: the z-score is -1.66.
As for `CO[C@H]1COC(=O)CCC[C@H](C)[C@@H](OC)COC(=O)CC=C[C@@H]1C`, the z-score is 0.132.
Take `CC(C)[C@@H](OCc1ccccc1)[C@H](C)C=NO[C@@H](C)c1cn([C@H](CO)Cc2ccccc2)nn1`: the z-score was 0.496.
Regarding `CCN1C(=O)[C@H]2[C@@H]3C(=CC[C@H]2C1=O)C(=O)[C@H]1O[C@H]1[C@H]3O`, the z-score was 1.41.
On the same count and under the same terms, then `CC(C)=CCCC(C)=CCON=C1C[C@@H](O)[C@@H](O)[C@@H]2[C@@H]3C(=O)N(C4CCCCC4)C(=O)[C@@H]3CC[C@H]12`, with 0.419.
On the same count and under the same terms, the value for `C=CC[C@@H]1C=C[C@H](ON=C[C@@H](NS(=O)(=O)c2ccc(C)cc2)[C@H](C)C=CCC(=O)OC)[C@@H](CO)O1` was 1.33.
Still for that read-out and setting: then `COC(=O)[C@H](C)NC(=O)CCC1CC(OC(=O)NCCc2ccc(F)cc2)CC2(CCCC(COC(=O)NCCOc3ccccc3)O2)O1` (some centres not stated), with 0.706; and `CO[C@@H]1COC(=O)[C@H](COCc2ccccc2)NC(=O)CC=C[C@@H](C)[C@H](OC)COC(=O)[C@@H](C)NC(=O)CC=C[C@H]1C`, with 0.104.
Take `CC(CCC(=O)OC[C@H]1O[C@H](C#Cc2ccccc2)C=C[C@@H]1Oc1ccc(C)cc1)=NOC[C@@H](C)[C@H](OCc1ccccc1)C(C)C`: the z-score was -0.193.
In the case of `COC(=O)[C@H](C)NC(=O)CC=C[C@@H](C)[C@@H]1C=C[C@H](O)[C@@H](CO)O1`, the z-score is 1.
With `C=CC[C@@H]1C=C[C@H](ON=C(C)CCN2CCCc3nc(C)c(C)cc32)[C@@H](CO)O1`, the z-score was -0.0889.
As to `O=C1C=C[C@@H](O)[C@@H]2[C@@H]3C(=O)N(Cc4ccccc4)C(=O)[C@@H]3CC[C@@H]12`, the z-score is -0.158.

The record behind these values is PubChem BioAssay.
